# Sampled rows, rich in hits. Any-hit rate of the full collection: about 21%.
# Shiga toxin inh = A qHTS for Small Molecule Inhibitors of Shiga Toxin; inhibition, % at 38.7 µM; Vero cells, Shiga toxin protein synthesis inhibition reporter; hit rate 9.2% among 290,000; in the data active means inhibition mostly above about 28%, no sharp cut-off; inactive means mostly below about 43%; further: 0% is about no effect
# HCV inhibitor = qHTS Assay for Inhibitors of Hepatitis C Virus (HCV); Huh7.5.1 HCVcc-Cre infection, luciferase reporter, 44 h; Potency, µM (titrated, usually from 41.8 µM), inactives show at the highest dose activity change, negative = inhibition, most hits filed as inhibitors; hit rate 3.4% among 340,000; AID 651820, 2012; further: potency means the concentration at half of the fitted maximal effect; on the % scale 0 is the no-effect control and ±100 the full control effect
#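 Cells seeded at 1,000/well and cultured 4 h, then compounds added followed by HCVcc-Cre virus (~0.5 moi). After 44 h further culture, luciferase substrate was added, plates held 15 min at room temperature, and luminescence read for 15 sec.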
# Pf growth 48h = Primary qHTS for delayed death inhibitors of the malarial parasite plastid, 48 hour incubation | P. falciparum luciferase growth in erythrocytes, 48 h | Potency, µM (series often up to 28.7 µM), inactives show at the top dose activity change, negative = inhibition, hits mostly inhibitors | hit rate 5.9% among 310,000 | AID 504832, 2011; further: potency means the concentration at half of the fitted maximal effect; on the % scale 0 is the no-effect control and ±100 the full control effect
#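 Compounds are pin-transferred into medium, infected erythrocytes (2% hematocrit, 0.1% parasitemia final) are added, and plates sit one parasite generation at 37 C in 5% CO2. Detection reagent is then added and luminescence measured.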
# Cycloheximide cs = Cycloheximide Counterscreen for Small Molecule Inhibitors of Shiga Toxin | cell reporter, cycloheximide protein synthesis inhibition counterscreen | max response, % | hit rate 12% among 300,000 | AID 2314, 2010; in the data active means max response mostly above about 13%, no sharp cut-off; inactive means mostly below about 14%; further: read at 38.3 µM for the half of the compounds with a filed dose; 0% is about no effect
# HCMV antiviral = qHTS Assay for inhibitors of the human cytomegalovirus (HCMV); HFF cells, HCMV-luciferase reporter, 72 h; active compounds read low; activity change, negative = inhibition, % at 57.5 µM; hit rate 4.5% among 410,000; in the data active means activity change below about -60%; inconclusive means no clear call, values can overlap the other calls; inactive means above about -39%; further: on the % scale 0 is the no-effect control and ±100 the full control effect
#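 Compounds were evaluated in HFFs infected with an HCMV luciferase reporter virus (MOI 1 PFU/cell). Luciferase in lysates collected 72 h post infection served as the replication measure.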
# Pf growth 96h = Primary qHTS for delayed death inhibitors of the malarial parasite plastid, 96 hour incubation; P. falciparum luciferase reporter growth, 96 h; hit rate 6.9% among 320,000; Potency, µM (series often up to 28.7 µM), without a hit: at the highest dose activity change, negative = inhibition, hits mostly inhibitors; AID 504834, 2011; further: potency means the concentration at half of the fitted maximal effect; on the % scale 0 is the no-effect control and ±100 the full control effect
#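 P. falciparum expressing integrated firefly luciferase grown in erythrocytes (2% hematocrit, 0.05% parasitemia final) with compounds for 96 hours at 37 C, 5% CO2. Growth inhibition read as loss of luminescence after adding luciferase detection reagent.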
# * marks the source's active call; other numbers are inactive results; u = inconclusive; x = no result shown; + = active, no number. Unless noted, the call rests on the fitted dose curve; in most records, active means well fitted inhibition curve with a large enough effect; inconclusive means small, poorly fitted or top-dose-only effect, or another doubt; inactive means no such curve, though single readings can be large or run the other way.
SMILES,Shiga toxin inh,HCV inhibitor,Pf growth 48h,Cycloheximide cs,HCMV antiviral,Pf growth 96h
CC(C)C(=O)Nc1ccc2c(c1)nc1n2CCSC1,40*,4%,70%,19,u,x
Nc1c(Cl)ncnc1N/N=C/c1ccc(O)cc1,47*,16%,72%,26*,u,74%
O=C(NCCc1ccncc1)[C@@H]1[C@@H](CO)[C@@H]2Cn3c(ccc(-c4ccccc4)c3=O)[C@@H]2N1C(=O)C1CC1,x,x,x,x,9,x
O=C(Nc1ccc(S(=O)(=O)N2CCOCC2)cc1)c1ccc(=O)[nH]c1,-15,16%,21%,-1,-3,-7%
CC(=O)NC(C)c1ccc(C(=O)CSc2nnc(C3CC3)n2C2CC2)cc1 (centres undefined),x,2%,-19%,x,-11,-22%
CN1CCN(S(=O)(=O)c2ccc(C(=O)Nc3ccccc3)cc2)CC1,63*,18%,x,19*,19,-28%
Cc1ccc(Nc2nc(Cl)nc3ncn(C)c23)c(C)c1,x,-3%,x,x,2,x
CCOC(=O)c1cc(-c2ccccc2)nc2ccc(C)cc12,-4,-53%,0%,-2,0,u
O=C(Nc1ccc(Cl)cc1)OCCN1CCN(Cc2ccccc2)CCC1=O,+,x,x,34*,x,x
COc1cccc2c1N(C)C(=O)CC21C=CC(=O)C=C1,9,x,x,3,x,x
COc1ccc(C(=O)CSc2nnc(-c3ccco3)c(-c3ccco3)n2)cc1,20,-10%,-3%,10,u,1.5µM*
CCOC(=O)c1cc(NC(=O)c2ccoc2C)cc(C(=O)OCC)c1,19,u,u,17*,-1,14%
Cc1cc(=O)[nH]c(Nc2cccc(C(F)(F)F)c2)n1,-31,u,u,14,u,13µM*
CC(C)Cc1nnc(NC(=O)c2ccncc2)s1,6,12%,3%,4,-29,-6%
CCCC(c1nnnn1CC1CCCO1)N1CCN(c2nc3ccccc3s2)CC1 (centres undefined),-4,-4%,12µM*,17,22,-2%
COc1ccc([C@H]2CC(=O)C=C(c3ccc(C(=O)O)cc3)C2)cc1OC,x,19%,19%,x,20,u
COc1ccc2[nH]cc(C(=O)CCl)c2c1,-7,u,7%,-7,-100*,-5%
COc1ccccc1NS(=O)(=O)c1cc2c(cc1C)NC(=O)CO2,1,8%,u,-1,-3,u
Cc1ccc(N(C)S(=O)(=O)c2cccc(C(=O)NCC(c3ccco3)N3CCCC3)c2)cc1 (centres undefined),x,u,9.3µM*,x,-19,3.3µM*
C=CCn1c(C)cc(C2=NNC(=Nc3ccc(C)cc3)SC2)c1C,-9,1%,u,10,-9,u
COc1cccc(NC(=O)CN(C)C(=O)c2ccc(N3CCCCC3)c([N+](=O)[O-])c2)c1,x,-28%,u,x,0,u
CC(C)CCNc1nc(Nc2ccccc2)c2cnn(C)c2n1,x,x,x,x,52,x
CCCOc1cccc(C(=O)Nc2cccc(NC(=O)c3ccco3)c2)c1,67,25µM*,u,14*,-8,x
CCOC(=O)[C@]12Cc3c(cc(OC)c(OC)c3OC)[C@H]1N(C)C(=O)c1cc(OC)ccc12,x,x,x,x,-101*,x
CCOC(=O)CC(=O)COc1nc2cc3c(nc2o1)CCCC3,91*,-6%,29%,27*,28,4%
SMILES,Shiga toxin inh,HCV inhibitor,Pf growth 48h,Cycloheximide cs,HCMV antiviral,Pf growth 96h
CCCCNC(=S)N(C)/N=C/c1c(F)c(F)c(F)c(F)c1F,-8,-9%,-4%,-1,u,-4%
CCn1cc2nc(SCc3cc(C)ccc3C)n(Cc3ccc(Cl)cc3)c(=O)c2n1,x,x,x,x,-2,x
COc1ccccc1CCC(=O)N1CCN(S(=O)(=O)c2cc(C(F)(F)F)ccc2Cl)CC1,x,u,u,x,u,3.7µM*
CC(NCc1ccccc1Cl)C(=O)Nc1ccc(C#N)cc1 (centres undefined),-2,6%,15%,2,-2,2%
CC(C)CC(=O)N1c2nc(C(C)C)nn2C2(CCCCC2)[C@@H]2CCCC[C@@H]21,x,x,x,x,40,x
CCOc1ccc(C(=O)Nc2cccc(NC(=O)c3cccs3)c2)cc1[N+](=O)[O-],-3,u,-16%,8,-40,12µM*

# Compound activity deposited in PubChem by National Center for Advancing Translational Sciences (NCATS).
